Laboratory results from PubChem BioAssay AID1159580 (chemical genetic matrix, 2015).
Several values for one entry are separate records, joined by “and”; a condition that tells them apart may be missing. Identical values can stand only once. The campaign covered roughly 5,500 compounds. About 2,000 (36%) were called active. Not shown: some 18% with an inconclusive outcome. No stated cut-off is given here; in the data, active means normalized growth mostly below about 0.91 (no sharp cut-off); inconclusive means no clear call, values can overlap the other calls; inactive means mostly above about 0.92. The list shows a part of the results.

Experiment: chemical genetic growth profiling, strain panel (AID 1159580);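 further: tested at 20 µM; growth read once vehicle control cultures reached saturation at 30 °C; 1 = growth at the plate median or of vehicle wells; lower values mean less growth of the strain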
Details: growth OD

Measured: normalized growth

O=c1[nH]c2cc(Cl)c(Cl)cc2[nH]c1=O
active: S. cerevisiae deletion strains, locus YLR330W, strain CHS5, active compounds read low 0.894
inactive: S. cerevisiae deletion strains, locus YJR075W, strain HOC1, active compounds read low 1 and 1.01 | S. cerevisiae deletion strains, locus YKL009W, strain mrt4, active compounds read low 1.02 | S. cerevisiae deletion strains, locus YKL068W, active compounds read low 1.02 | S. cerevisiae deletion strains, locus YKL085W, strain MDH1 (second series), active compounds read low 1.01 | S. cerevisiae deletion strains, locus YKL085W, strain MDH1, active compounds read low 1.01 | S. cerevisiae deletion strains, locus YKL160W, strain elf1, active compounds read low 0.988 | S. cerevisiae deletion strains, locus YKL190W, strain CNB1, active compounds read low 1.01 | S. cerevisiae deletion strains, locus YKR001C, strain vps1, active compounds read low 1.05 | S. cerevisiae deletion strains, locus YKR026C, strain gcn3, active compounds read low 0.989 | S. cerevisiae deletion strains, locus YKR091W, strain srl3, active compounds read low 0.987 | S. cerevisiae deletion strains, locus YLL001W, strain dnm1, active compounds read low 0.992 | S. cerevisiae deletion strains, locus YLL026W, active compounds read low 0.988 | S. cerevisiae deletion strains, locus YLL041C, strain sdh2, active compounds read low 0.995 | S. cerevisiae deletion strains, locus YLR027C, strain aat2, active compounds read low 0.957 | S. cerevisiae deletion strains, locus YLR039C, strain RIC1, active compounds read low 1.04 | S. cerevisiae deletion strains, locus YLR058C, strain SHM2, active compounds read low 1.01 | S. cerevisiae deletion strains, locus YLR102C, strain apc9, active compounds read low 1.02 | S. cerevisiae deletion strains, locus YLR221C, strain rsa3, active compounds read low 0.955 | S. cerevisiae deletion strains, locus YLR258W, strain gsy2, active compounds read low 0.99 | S. cerevisiae deletion strains, locus YLR262C, strain YPT6 (second series), active compounds read low 0.989 | S. cerevisiae deletion strains, locus YLR262C, strain YPT6, active compounds read low 1.04 | S. cerevisiae deletion strains, locus YLR268W, strain sec22, active compounds read low 1.03 | S. cerevisiae deletion strains, locus YLR320W, strain mms22, active compounds read low 0.963 | S. cerevisiae deletion strains, locus YLR342W, strain FKS1 (second series), active compounds read low 0.99 | S. cerevisiae deletion strains, locus YLR342W, strain FKS1, active compounds read low 0.988 | S. cerevisiae deletion strains, locus YLR357W, strain rsc2, active compounds read low 0.984 | S. cerevisiae deletion strains, locus YLR370C, strain arc18, active compounds read low 0.995 | S. cerevisiae deletion strains, locus YLR371W, strain rom2, active compounds read low 1.03 | S. cerevisiae deletion strains, locus YLR384C, strain iki3, active compounds read low 1.01 | S. cerevisiae deletion strains, locus YLR418C, strain cdc73, active compounds read low 1.07 | S. cerevisiae deletion strains, locus YML016C, strain PPZ1, active compounds read low 1.01 | S. cerevisiae deletion strains, locus YML032C, strain rad52, active compounds read low 1.04 | S. cerevisiae deletion strains, locus YML120C, strain ndi1, active compounds read low 1.02 | S. cerevisiae deletion strains, locus YML124C, strain tub3, active compounds read low 1.02 | S. cerevisiae deletion strains, locus YMR058W, strain fet3, active compounds read low 0.994 | S. cerevisiae deletion strains, locus YMR078C, strain ctf18, active compounds read low 1.03 | S. cerevisiae deletion strains, locus YMR125W, strain sto1, active compounds read low 0.994 | S. cerevisiae deletion strains, locus YMR129W, active compounds read low 1.01 | S. cerevisiae deletion strains, locus YMR205C, strain PFK2, active compounds read low 0.974 | S. cerevisiae deletion strains, locus YMR223W, strain ubp8, active compounds read low 1.03 | S. cerevisiae deletion strains, locus YMR231W, strain pep5, active compounds read low 0.996 | S. cerevisiae deletion strains, locus YMR263W, strain SAP30, active compounds read low 1 | S. cerevisiae deletion strains, locus YMR307W, strain GAS1, active compounds read low 1.03 and 1.01 | S. cerevisiae deletion strains, locus YNL067W, strain RPL9B, active compounds read low 1.01 | S. cerevisiae deletion strains, locus YNL071W, strain lat1, active compounds read low 0.999 | S. cerevisiae deletion strains, locus YNL128W, strain TEP1, active compounds read low 1.02 | S. cerevisiae deletion strains, locus YNL153C, strain GIM3, active compounds read low 1.01 | S. cerevisiae deletion strains, locus YNL175C, strain NOP13, active compounds read low 0.996 | S. cerevisiae deletion strains, locus YNL197C, strain WHI3, active compounds read low 0.975 | S. cerevisiae deletion strains, locus YNL209W, strain ssb2, active compounds read low 1 | S. cerevisiae deletion strains, locus YNL224C, strain SQS1, active compounds read low 1 | S. cerevisiae deletion strains, locus YNL233W, strain BNI4, active compounds read low 1 | S. cerevisiae deletion strains, locus YNL248C, strain rpa49, active compounds read low 1.01 | S. cerevisiae deletion strains, locus YNL250W, strain rad50, active compounds read low 1.03 | S. cerevisiae deletion strains, locus YNL271C, strain bni1, active compounds read low 1.04 | S. cerevisiae deletion strains, locus YNL298W, strain CLA4, active compounds read low 1.03 | S. cerevisiae deletion strains, locus YNL307C, strain MCK1, active compounds read low 1.04 | S. cerevisiae deletion strains, locus YNL322C, strain KRE1 (second series), active compounds read low 0.985 | S. cerevisiae deletion strains, locus YNL322C, strain KRE1, active compounds read low 1 | S. cerevisiae deletion strains, locus YNR049C, strain mso1, active compounds read low 0.992 | S. cerevisiae deletion strains, locus YNR052C, strain pop2, active compounds read low 1.03 | S. cerevisiae deletion strains, locus YOL006C, strain TOP1, active compounds read low 1.05 | S. cerevisiae deletion strains, locus YOL012C, strain htz1 1.66 | S. cerevisiae deletion strains, locus YOL147C, strain pex11, active compounds read low 1.03 | S. cerevisiae deletion strains, locus YOR001W, strain rrp6, active compounds read low 0.959 | S. cerevisiae deletion strains, locus YOR061W, strain CKA2, active compounds read low 1.02 | S. cerevisiae deletion strains, locus YOR069W, strain VPS5, active compounds read low 1.01 | S. cerevisiae deletion strains, locus YOR070C, strain gyp1, active compounds read low 0.97 | S. cerevisiae deletion strains, locus YOR080W, strain dia2, active compounds read low 0.983 | S. cerevisiae deletion strains, locus YOR083W, strain WHI5 (second series), active compounds read low 0.984 | S. cerevisiae deletion strains, locus YOR083W, strain WHI5, active compounds read low 0.982 | S. cerevisiae deletion strains, locus YOR106W, strain vam3, active compounds read low 1.01 | S. cerevisiae deletion strains, locus YOR136W, strain idh2, active compounds read low 1.04 | S. cerevisiae deletion strains, locus YOR144C, strain elg1, active compounds read low 1.02 | S. cerevisiae deletion strains, locus YOR184W, strain ser1, active compounds read low 1.03 | S. cerevisiae deletion strains, locus YOR265W, strain rbl2, active compounds read low 0.987 | S. cerevisiae deletion strains, locus YOR270C, strain vph1, active compounds read low 0.96 | S. cerevisiae deletion strains, locus YOR290C, strain snf2, active compounds read low 0.971 | S. cerevisiae deletion strains, locus YOR316C, strain cot1, active compounds read low 1.02 | S. cerevisiae deletion strains, locus YPL051W, strain arl3, active compounds read low 0.961 | S. cerevisiae deletion strains, locus YPL055C, strain LGE1, active compounds read low 1.02 | S. cerevisiae deletion strains, locus YPL078C, strain atp4, active compounds read low 0.997 | S. cerevisiae deletion strains, locus YPL106C, strain sse1, active compounds read low 0.97 | S. cerevisiae deletion strains, locus YPL240C, strain hsp82, active compounds read low 0.988 | S. cerevisiae deletion strains, locus YPL241C, strain CIN2, active compounds read low 1.01 | S. cerevisiae deletion strains, locus YPR119W, strain clb2, active compounds read low 1.03 | S. cerevisiae deletion strains, locus YPR141C, strain kar3, active compounds read low 1.03 | S. cerevisiae deletion strains, locus YPR163C, strain tif3, active compounds read low 1.04 | S. cerevisiae deletion strains, locus YPR167C, strain met16, active compounds read low 1.02 | S. cerevisiae deletion strains, strain wtn01, active compounds read low 1.02 | S. cerevisiae strains, strain wild type, active compounds read low 1.01
